Sampled rows, rich in hits. Any-hit rate of the full collection: about 8.7%.
JMJD2A Tudor = JMJD2A Tudor domain (human) inhibition; O75164; AlphaScreen JMJD2A-Tudor / H3K4me3 peptide binding; Potency, µM (top dose mostly 114 µM), for inactives: top-dose activity change, negative = inhibition, hits mostly inhibitors; hit rate 4.4% among 390,000; AID 504339; note: % is set by controls: 0 for no effect and ±100 for the full control effect; nearly all actives have a fitted effect of over 50% in size
G9a inh = G9a (human) methyltransferase inhibition; Q96KQ7; G9a H3K9 monomethylation, AlphaScreen, 2 h; Potency, µM (titrated, usually from 102 µM), for the others: at the top dose activity, negative = inhibition, usual class: inhibitors; hit rate 8.8% among 350,000; note: % is set by controls: 0 for no effect and ±100 for the full control effect; nearly all actives have a fitted effect of over 75% in size
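G9a (20 nM) preincubated 15 min RT with compounds, then 500 nM biotinylated H3K9 peptide and 20 uM SAM added; 2 h RT reaction. Monomethyl-H3K9 product detected by AlphaScreen with anti-H3K9me1 antibody, streptavidin donor and anti-rabbit IgG acceptor beads.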
ALOX12 inh = inhibitors of human 12S-lipoxygenase ALOX12. P18054. purified 12hLO, xylenol orange hydroperoxide absorbance. Potency, µM (highest dose often 108 µM), inactives show top-dose activity change, negative = inhibition, usual class: inhibitors. hit rate 1.1% among 580,000; note: % is set by controls: 0 for no effect and ±100 for the full control effect
Target sequence (P18054 whole entry, looked up): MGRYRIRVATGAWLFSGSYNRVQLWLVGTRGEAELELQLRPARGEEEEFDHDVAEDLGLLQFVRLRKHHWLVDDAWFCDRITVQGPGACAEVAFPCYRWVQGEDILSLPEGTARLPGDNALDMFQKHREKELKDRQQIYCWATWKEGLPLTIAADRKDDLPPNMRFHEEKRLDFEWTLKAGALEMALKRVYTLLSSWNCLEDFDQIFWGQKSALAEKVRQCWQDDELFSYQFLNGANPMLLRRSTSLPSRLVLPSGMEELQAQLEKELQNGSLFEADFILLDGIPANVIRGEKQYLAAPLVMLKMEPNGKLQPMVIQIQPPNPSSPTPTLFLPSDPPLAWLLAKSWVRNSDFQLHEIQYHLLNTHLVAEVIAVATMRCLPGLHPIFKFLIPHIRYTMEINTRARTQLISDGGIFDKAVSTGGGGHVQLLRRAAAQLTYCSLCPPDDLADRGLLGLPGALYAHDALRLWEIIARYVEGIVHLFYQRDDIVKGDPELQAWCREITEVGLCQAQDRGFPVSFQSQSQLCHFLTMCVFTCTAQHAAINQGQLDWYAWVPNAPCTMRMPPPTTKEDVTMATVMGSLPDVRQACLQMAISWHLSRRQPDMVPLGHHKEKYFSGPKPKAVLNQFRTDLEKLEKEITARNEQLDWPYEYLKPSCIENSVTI
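Hydroperoxide product was detected by ferrous iron/xylenol orange as the 573 to 405 nm absorbance ratio. Arachidonic acid at 40 uM (final) was turned over for 30 min at room temperature by 150 nM human 12hLO, pH 7.0 Hepes buffer, after 15 min compound preincubation.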
Sfp inh = inhibitors of Bacillus subtilis Sfp phosphopantetheinyl transferase; Biochemical Sfp PPTase activity, qHTS; hit rate 3.5% among 310,000; Potency, µM, for inactives: largest response in the series, negative = inhibition, most hits filed as inhibitors;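 note: the enzyme is Sfp with the accession as filed and its product quenches rhodamine fluorescence; 0% = enzyme reaction without inhibitor and -100% = no enzyme wells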
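After 15 min at room temperature with compound, 15 nM Sfp received 5 uM rhodamine-CoA plus 12.5 uM BHQ-2-ybbR (50 mM Hepes pH 7.6, 10 mM MgCl2). Rate came from the fluorescence difference over 30 min, ex 525/em 598 nm.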
BAZ2B block = blocks human BAZ2B | Q9UIF8 | AlphaScreen BAZ2B-H3K14Ac peptide displacement | Potency, µM (top dose mostly 114 µM), without a hit: top-dose activity change, negative = inhibition, usual class: inhibitors | hit rate 4.4% among 360,000; note: % is set by controls: 0 for no effect and ±100 for the full control effect; nearly all actives have a fitted effect of over 60% in size
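AlphaScreen displacement: compounds (up to 110uM) incubated 30 min at room temperature with a preformed 50 nM BAZ2B/50 nM biotinylated H3K14Ac peptide complex in PBS pH 7.4 with Tween-20. Donor and acceptor beads at 10 ug/mL final added, 20 min light-protected before reading.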
HP1b chromo inh = inhibitors of HP1-beta chromodomain binding to methylated histone tails. P83916. AlphaScreen HP1-beta / biotin-H3K9me3 peptide binding. Potency, µM (top dose mostly 114 µM), inactives show at the highest dose activity change, negative = inhibition, hits mostly inhibitors. hit rate 0.56% among 390,000. AID 540317; note: nearly all actives have a fitted effect of over 70% in size
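HP1-beta protein (50 nM final) preincubated 30 min at room temperature with biotinylated H3(1-18)K9me3 peptide (50 nM) in PBS pH 7.4, 0.01% Tween-20, then compound added for 30 min. AlphaScreen streptavidin donor/nickel chelate acceptor beads (10 ug/mL final), 30 min dark, luminescence read.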
* = called active by the depositor; ? = inconclusive; . = no result shown; ! = a repeat was not active; [ ] = remark or other dose. Calls come from the whole dose curve; as a rule, active = well fitted curve in the direction sought with a large enough effect; inconclusive = small, poorly fitted or top-dose-only effect, or another doubt; inactive = no such curve, though single readings can be large; an effect the other way counts as inactive or inconclusive. Potency is the fitted concentration of half-maximal effect.

SMILES	JMJD2A Tudor	G9a inh	ALOX12 inh	Sfp inh	BAZ2B block	HP1b chromo inh
C(=N\Nc1nc2ccccc2[nH]1)/c1cccc2nccnc12	?	-4.9%	175.4%	9.8%	-34.6%	20.7%
COc1ccc(-c2nc(SCC(=O)Nc3cccc(C(C)=O)c3)n[nH]2)cc1	2.9%	-16.0%[59 µM]	-22.9%	.	2.9%	33.8%[57 µM]
CCN1CCN(c2ccc(S(=O)(=O)N3CCCCC3)cc2NC(=O)COc2ccccc2)CC1	?	50.1µM*	?	.	?	-12.4%
O=C(COc1ccc(-n2cnnn2)cc1)N1CCCC2(CCOC2)C1 (stereo unspecified)	.	.	65.8%	.	.	.
CCN(CC)c1nc2c(c(=O)n(C)c(=O)n2C)n1CC	.	.	-6.2%	.	.	.
CN(CC(=O)NC(=O)NCc1ccccc1)Cc1ccc(Cl)cc1	16.4%	44.7µM*	-14.5%	-12.9%	-3.1%	45.1%
CN(C)CCCN(Cc1cccc2ccccc12)Cc1cccc2ccccc12	.	.	5.01µM*	.	.	.
COc1[nH]c(/N=C/c2ccco2)c(C#N)c1C#N	31.6µM*	.	.	.	.	22.4µM*
CCOc1cc(C)c(Cl)cc1S(=O)(=O)NCCO	.	.	5.6%	.	.	.
CCSC1=C(C#N)C(c2ccccc2Cl)C(C(=O)c2cccs2)C(O)(C(F)(F)F)N1 (stereo unspecified)	-16.8%[57.1 µM]	10µM*	9.3%	2.8%	-8.4%	44.9%
O=C(O)c1cccc(N=NN2CCOCC2)c1	-7.2%	15.8µM*	-27.9%	6.7%	-23.1%	37.7%
CCOC(=O)C1C(=O)NC(SCC(N)=O)=C(C#N)C1c1ccccc1OCC (stereo unspecified)	?	20µM*	0.0%	15.8µM*	-28.0%	-15.1%
O[C@]12CCNC[C@H]1CN(Cc1cccc(-c3ccccc3)c1)CC2	.	.	5.1%	.	.	.
O=C(NCc1ccccc1)c1nc(Cc2c[nH]c3ccccc23)no1	.	.	-2.9%	.	.	.
COc1cc(/C=C2\SC(N)=NC2=O)cc(Cl)c1O	-9.9%	7.6%[0.501 µM]	-28.0%	4.0%	-36.8%	27.4%
O=C(C=C1CCN(c2ncc(C(F)(F)F)cc2Cl)CC1)NNC(=O)Nc1ccc(Cl)cc1	-2.7%	-3.7%	0.0%	6.4%	3.7%	20.7%
CCOC(=O)C1(C)/C(=N/Nc2ccccc2Cl)C(=O)C(=O)N1c1ccccc1 (stereo unspecified)	39.8µM*	3.55µM*	?	-14.4%	50.1µM*	?
c1ccc2c(c1)ccc1ccccc12	50.3%	.	14.2%	.	.	97.0%
COc1ccc(Br)cc1CNc1ccc2[nH]c(=O)[nH]c2c1	50.1µM*	?	5.4%	-8.6%	39.8µM*	?
CC(C)Oc1ccc2c(NC(=O)CCn3cnnn3)nn(CC(F)(F)F)c2c1	.	.	7.4%	.	.	.
CCCOc1cc(OCCC)cc(C(=O)Nc2cccc(-c3nc4ncccc4o3)c2)c1	.	.	-0.3%	.	.	.
Cc1ccc(OCCOc2ccc3ccc(=O)oc3c2)cc1C	.	.	-12.6%	.	.	.
N#Cc1ccc(CN2CC[C@H](c3nnc(-c4ccccc4)o3)C2)cc1	.	.	-17.5%[176 µM]	.	.	.
O=C(OCc1ccccc1)N1CCC2CC1c1cc(N3CCN(C(=S)NCCc4ccccc4)CC3)ccc12 (stereo unspecified)	.	.	20µM*	.	.	.
CC1(C)CC(=O)c2c(-c3cccs3)n[nH]c2C1	17.9%	-30.5%[59 µM]	-8.9%	-2.5%	-3.9%	25.1%
SMILES	JMJD2A Tudor	G9a inh	ALOX12 inh	Sfp inh	BAZ2B block	HP1b chromo inh
O=C(/C=C/c1ccco1)NCC1OCCc2ccccc21 (stereo unspecified)	50.1µM*	4.8%[12.7 µM]	44.7µM*	22.4µM*	44.7µM*	31.6µM*
COc1ccc(C=NN=C2c3ccccc3-c3ccccc32)cc1OC	12.6µM*	.	-15.8%	.	.	?
Cc1ccccc1OCC(=O)N/N=C/c1cccc2cccnc12	50.1µM*	.	-0.1%	-2.7%	39.8µM*	14.5%
COc1ccc(Cc2nc(-c3ccc(Br)o3)no2)cc1	.	.	-4.3%	.	.	.
CCOC(=O)c1cnc(SC2CCc3ccccc3C2=O)nc1N (stereo unspecified)	-19.8%[57.1 µM]	35.5µM*	?	56.2µM*	-2.6%	-11.4%
CCOC(=O)C1=C(C)N=c2s/c(=C/c3ccc(OCC(=O)O)cc3)c(=O)n2C1c1cc(OC)c(OC)c(OC)c1 (stereo unspecified)	-26.5%	.	?	-8.2%	-37.2%	9.7%
Cc1cc2cc(CN(Cc3ccco3)C(=S)NCC3CCCO3)c(=O)[nH]c2cc1C (stereo unspecified)	?	?	?	50.1µM*	?	-23.1%
Cc1cc(O)c(C(=O)/C=C/c2ccccc2O)c(=O)o1	?	50.1µM*	-9.0%	-14.4%	?	2.2%
COc1ccc(-n2c(CNC(=O)COc3ccc(Cl)cc3)n[nH]c2=S)cc1	12.6µM*	2.51µM*	?	8.3%	-6.4%	-5.9%
O=C(c1ccc(Cl)cc1)N1CC2(CCN(Cc3ccc(Cl)cc3)C2)Cc2ccccc21 (stereo unspecified)	.	.	2µM*	.	.	.
CSC1=N/C(=C\c2ccc(C)s2)C(=O)S1	-16.2%	9.9%[59 µM]	-18.3%	-11.2%	-1.8%	27.1%
CNC(=O)c1ccc(NC(=O)COc2ccc(-c3nn(C)c(=O)c4ccccc34)cc2)cc1	-4.1%	-5.0%[59 µM]	-15.5%	.	0.8%	26.0%
O=C(c1ccccc1F)N1CCN(CC2CC3C=CC2C3)CC1 (stereo unspecified)	3.98µM*	?	-25.7%	-15.0%	56.2µM*	?
COCCCNc1ncnc2c1CN(c1ccccc1)C(=O)CN2C	.	.	1.1%	.	.	.
O=C(NC(=S)NC1CCCc2ccccc21)c1ccc(F)cc1 (stereo unspecified)	79.4µM*	-22.0%	17.8µM*	-4.8%	?	-12.2%
CC(=O)NCCC(=O)Nc1cc(S(=O)(=O)N2CCCCC2)ccc1N1CCCCC1	-11.3%	5.7%[12.7 µM]	402.0%	.	3.8%	29.4%
O=C(COC(=O)/C=C/c1cccc2cccnc12)Nc1ccc(O)cc1	.	.	2.4%	.	.	.
COc1ccc(C2C(C#N)=C(N)Oc3n[nH]c(C)c32)cc1Cn1cc([N+](=O)[O-])cn1 (stereo unspecified)	-27.5%	.	0.0%	7.5%	-10.5%	12.4%
CCOC(=O)c1cc(C)n(CC(=O)N2CCCOCCNC(=O)CC2)c1C	.	.	-4.4%	.	.	.
CC(=O)c1ccc(-c2ccc(C(=O)N3CCN(c4ccc(F)cc4)CC3)o2)cc1	?	31.6µM*	-3.3%	-11.5%	.	-0.1%
Nc1nnc(SCC(=O)c2ccccc2)s1	-12.6%	6.5%[59 µM]	-1.3%	12.6%	.	15.9%
COc1nc(-c2ccccc2)ccc1-c1noc(-c2ccco2)n1	50.1µM*	?	20µM*	?	5.8%	?
Nc1ccc(Nc2ccccc2)c(S(=O)(=O)O)c1	?	44.7µM*	?	3.7%	56.2µM*	-2.4%[57 µM]
CCCCC1CN(c2cccc(-c3ccccc3)c2)C(=O)CN1C(=O)c1ncoc1C (stereo unspecified)	.	.	10.0%	.	.	.
COc1ccc(C(=O)c2oc3ccc(NC(=O)c4ccncc4)cc3c2C)cc1	.	.	3.2%	.	.	.
